According to PubChem BioAssay (NCI):
Compounds without any hit were thinned out: in the full panel of roughly 83,000, 20% have a hit.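 Results are percent growth after 48 hours of single-concentration exposure. 100 means growth as in untreated cells, lower positive values show inhibition; negative values down to -100 show cell death.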 Unmarked numbers belong to inactive results. The source made the active and inactive calls. How the source made its calls: active means growth percent below 10; inactive means the rest.

tested on: OVCAR-5 ovarian; assay: NCI-60 one-dose screen, 48 h (100 = growth as untreated, 0 = no growth, -100 = all killed); settings: 10 µM unless noted

Row | Compound | growth
1 | CSc1ccc(-c2n[nH]nc2-c2cc3ccccc3s2)cc1 | 95.3%
2 | Clc1ccc2c(NCCCNc3nc(-n4ccnc4)nc4ccccc34)ccnc2c1 | 96.3%
3 | CN1CCN(c2nc(NCCCNc3ccnc4cc(Cl)ccc34)c3ccccc3n2)CC1 | 84.8%
4 | CN(C)c1ccc(NC(=O)c2ccc(/C=C/C(=O)c3ncc[nH]3)cc2)cc1 | 95.4%
5 | COc1ccc(S(=O)(=O)N2CCCCC2)cc1NC(=O)c1[nH]c(C)c2c1CCCCC2=O | 48.4%
6 | CCn1c(O)c(/C=N/NC(=O)C(C)c2ccc(CC(C)C)cc2)sc1=S (stereo unspecified) | 52%
7 | Cc1nn(-c2cc(=O)[nH]c3ccc(Cl)cc23)c(N)c1C#N | 99.3%
8 | O=C1/C(=C(/c2ccccc2)N2CCOCC2)Cc2ccccc21 | 34.4%
9 | O=C(COc1cccc(/C=C2\COc3ccccc3C2=O)c1)Nc1nccs1 | 81.8%
10 | CCN=C1C=CC(=C(c2ccc(N)cc2)c2ccc(N(CC)CC)c(C)c2)C=C1 | 18.2%
11 | O=C(C(=O)c1ccc2c(c1)OCO2)c1ccc2c(c1)OCO2 | 109%
12 | COc1ccc(/C=C2\Oc3cc(OCCCCN4CCCC4)ccc3C2=O)cc1 | 93.4%
13 | COc1cc(-c2nn(-c3ccc(Br)cc3)cc2C(=O)O)ccc1O | 122%
14 | O=c1ccccc(-c2ccc(-c3ccco3)cc2)c1O | 54.9%
15 | Cn1cc(C(=O)c2nc(-c3c[nH]c4ccc(Br)cc34)no2)c2cc(F)ccc21 | 99.3%
16 | COc1ccc(O)c(N=Nc2nccs2)c1 | 120%
17 | CCc1nc(N)nc(N)c1C#CC(C)c1cc(-c2ccnc(C)c2)c2oc(C)nc2c1 (stereo unspecified) | 36.8%
18 | CC(=O)Nc1ccc(-n2c(O)c(/C=N/NC(=O)Cc3ccccc3Nc3c(Cl)cccc3Cl)sc2=S)cc1 | 114%
19 | O=Nc1c(O)c(Cl)cc2ccccc12 | 115%

Row | Compound | growth
20 | FC(F)(F)c1ccc(-c2cn3nc(-c4c[nH]c5ccc(Br)cc45)sc3n2)cc1 | 95.5%
21 | Cn1cc(-c2nonc2-c2c[nH]c3ccccc23)c2cccnc21 | 72.3%
22 | Cn1cc(-c2nonc2-c2cn(C)c3ccc(F)cc23)c2ccccc21 | 41.5%
23 | Brc1ccc(-c2csc(Nc3ccccn3)n2)cc1 | 92.4%
24 | Clc1ccc2c(NCCNc3nc(N4CCOCC4)nc4ccccc34)ccnc2c1 | 51.8%
25 | COc1ccc(-c2cc(-c3ccc(Nc4ccnc5cc(Cl)ccc45)cc3)nc(N3CCOCC3)n2)cc1 | 135%
26 | COc1cc2c(cc1-c1c(C)noc1C)ncc1nc(C3CCCC3)n([C@H](C)COC(F)F)c12 | 78%
27 | CCOc1cc2ncc(C#N)c(Nc3ccc(OCc4cccc(F)c4)c(Cl)c3)c2cc1NC(=O)CCCCC1CCSS1 (stereo unspecified) | 111%
28 | Oc1ccccc1-c1nnc(CNc2ccc(Cl)cc2)o1 | 64%
29 | COc1cc2c(cc1-c1c(C)noc1C)ncc1nc(C3CCCCC3)n([C@H](C)COC(F)F)c12 | 75.1%
30 | COc1cc(/C=C/C(=O)Nc2cccnc2Nc2ccc(F)cc2)cc(OC)c1OC | 105%
31 | Cn1c(NCCc2ccc(O)c(O)c2)nc2c1c(=O)n(Cc1ccc(Cl)c(Cl)c1)c(=O)n2C | 83.1%
32 | Cc1ccc(C2=NN3C(C2)c2cc(Br)ccc2OC32CCN(Cc3ccccc3)CC2)o1 (stereo unspecified) | 109%
33 | O=C1/C(=C/C(Cl)=C/c2ccccc2)SC(=S)N1CCc1ccc(O)cc1 | -20.3% (active)
34 | NC(=O)c1cc(Br)ccc1NC(=O)/C=C/c1ccccc1 | 49.9%
35 | CC(O)CN(CC(C)O)c1ccc2c(c1)Cc1cc([N+](=O)[O-])ccc1-2 (stereo unspecified) | 86.2%
36 | C=C1C(=O)O[C@H]2[C@H]1CC/C(COC(=O)c1cc3cc(OC)ccc3[nH]1)=C\CC[C@@]1(C)O[C@@H]21 | -58.6% (active)
37 | COc1cc(C(=O)/C=C/c2cccnc2Nc2ccc(Cl)cc2)cc(OC)c1OC | -78.3% (active)
38 | O=c1cc(CSc2nnc(SCc3cc(=O)oc4c3ccc3ccccc34)o2)c2ccc3ccccc3c2o1 | 99.7%

tested on: OVCAR-4 ovarian; assay: as above; settings: 10 µM unless noted

Row | Compound | growth
39 | CSc1ccc(-c2n[nH]nc2-c2cc3ccccc3s2)cc1 | 75.8%
40 | Clc1ccc2c(NCCCNc3nc(-n4ccnc4)nc4ccccc34)ccnc2c1 | 75%
41 | CN1CCN(c2nc(NCCCNc3ccnc4cc(Cl)ccc34)c3ccccc3n2)CC1 | 59.8%
42 | CN(C)c1ccc(NC(=O)c2ccc(/C=C/C(=O)c3ncc[nH]3)cc2)cc1 | 75.7%
43 | COc1ccc(S(=O)(=O)N2CCCCC2)cc1NC(=O)c1[nH]c(C)c2c1CCCCC2=O | 42%
44 | CCn1c(O)c(/C=N/NC(=O)C(C)c2ccc(CC(C)C)cc2)sc1=S (stereo unspecified) | 56.7%
45 | Cc1nn(-c2cc(=O)[nH]c3ccc(Cl)cc23)c(N)c1C#N | 89.2%
46 | O=C1/C(=C(/c2ccccc2)N2CCOCC2)Cc2ccccc21 | 31.7%
47 | O=C(COc1cccc(/C=C2\COc3ccccc3C2=O)c1)Nc1nccs1 | 97.2%
48 | CCN=C1C=CC(=C(c2ccc(N)cc2)c2ccc(N(CC)CC)c(C)c2)C=C1 | 24.2%
49 | O=C(C(=O)c1ccc2c(c1)OCO2)c1ccc2c(c1)OCO2 | 99.8%
50 | COc1ccc(/C=C2\Oc3cc(OCCCCN4CCCC4)ccc3C2=O)cc1 | 92.3%
51 | COc1cc(-c2nn(-c3ccc(Br)cc3)cc2C(=O)O)ccc1O | 101%
52 | O=c1ccccc(-c2ccc(-c3ccco3)cc2)c1O | 23.7%
53 | Cn1cc(C(=O)c2nc(-c3c[nH]c4ccc(Br)cc34)no2)c2cc(F)ccc21 | 93.1%
54 | COc1ccc(O)c(N=Nc2nccs2)c1 | 37.1%
55 | CCc1nc(N)nc(N)c1C#CC(C)c1cc(-c2ccnc(C)c2)c2oc(C)nc2c1 (stereo unspecified) | 51%
56 | CC(=O)Nc1ccc(-n2c(O)c(/C=N/NC(=O)Cc3ccccc3Nc3c(Cl)cccc3Cl)sc2=S)cc1 | 105%
57 | O=Nc1c(O)c(Cl)cc2ccccc12 | 78.9%

Row | Compound | growth
58 | FC(F)(F)c1ccc(-c2cn3nc(-c4c[nH]c5ccc(Br)cc45)sc3n2)cc1 | 102%
59 | Cn1cc(-c2nonc2-c2c[nH]c3ccccc23)c2cccnc21 | 74.5%
60 | Cn1cc(-c2nonc2-c2cn(C)c3ccc(F)cc23)c2ccccc21 | 41.6%
61 | Brc1ccc(-c2csc(Nc3ccccn3)n2)cc1 | 50%
62 | Clc1ccc2c(NCCNc3nc(N4CCOCC4)nc4ccccc34)ccnc2c1 | 3.78% (active)
63 | COc1ccc(-c2cc(-c3ccc(Nc4ccnc5cc(Cl)ccc45)cc3)nc(N3CCOCC3)n2)cc1 | -52.1% (active)
64 | COc1cc2c(cc1-c1c(C)noc1C)ncc1nc(C3CCCC3)n([C@H](C)COC(F)F)c12 | 40.9%
65 | CCOc1cc2ncc(C#N)c(Nc3ccc(OCc4cccc(F)c4)c(Cl)c3)c2cc1NC(=O)CCCCC1CCSS1 (stereo unspecified) | 99.6%
66 | Oc1ccccc1-c1nnc(CNc2ccc(Cl)cc2)o1 | 34.2%
67 | COc1cc2c(cc1-c1c(C)noc1C)ncc1nc(C3CCCCC3)n([C@H](C)COC(F)F)c12 | 44.8%
68 | COc1cc(/C=C/C(=O)Nc2cccnc2Nc2ccc(F)cc2)cc(OC)c1OC | 93%
69 | Cn1c(NCCc2ccc(O)c(O)c2)nc2c1c(=O)n(Cc1ccc(Cl)c(Cl)c1)c(=O)n2C | 52.8%
70 | Cc1ccc(C2=NN3C(C2)c2cc(Br)ccc2OC32CCN(Cc3ccccc3)CC2)o1 (stereo unspecified) | 94.3%
71 | O=C1/C(=C/C(Cl)=C/c2ccccc2)SC(=S)N1CCc1ccc(O)cc1 | 30.7%
72 | NC(=O)c1cc(Br)ccc1NC(=O)/C=C/c1ccccc1 | 35.8%
73 | CC(O)CN(CC(C)O)c1ccc2c(c1)Cc1cc([N+](=O)[O-])ccc1-2 (stereo unspecified) | 112%
74 | C=C1C(=O)O[C@H]2[C@H]1CC/C(COC(=O)c1cc3cc(OC)ccc3[nH]1)=C\CC[C@@]1(C)O[C@@H]21 | -81.5% (active)
75 | COc1cc(C(=O)/C=C/c2cccnc2Nc2ccc(Cl)cc2)cc(OC)c1OC | -90.4% (active)
76 | O=c1cc(CSc2nnc(SCc3cc(=O)oc4c3ccc3ccccc34)o2)c2ccc3ccccc3c2o1 | 111%
